SMARCA2 activ – SMARCA2 (BRM) function activators, primary screen, cell-based, luminescence, high throughput; MG213 cells, MMTV-luciferase reporter, dexamethasone, overnight; activation, % at 9.1 µM; 370,000 compounds, 1% hits; AID 652017, 2013; in the data active = activation above about 7.8%;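 note: 0% = vehicle wells and 100% = reference activator wells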
ssDAF12 agonist – S. stercoralis DAF-12 nuclear receptor activators, primary screen, cell-based, luminescence, HEK293, GRIP1 co-expression, lit1-tk-luc; Nuclear hormone receptor DAF-12 (Strongyloides stercoralis); HEK293 ssDAF-12/GRIP1 lit1-tk-luc reporter; % of 3 µM dafachronic acid response; activation, % at 6.8 µM; 370,000 compounds, 1% hits;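 active = activation above the mean over all tested compounds plus 3 SD, cut at about 0.9% in these data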;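 note: 0% = DMSO-only wells and 100% = 3 µM delta7-dafachronic acid wells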
hcDAF-12 act – H. contortus DAF-12 nuclear receptor activators, primary screen, cell-based, luminescence, HEK293, lit1-tk-luc reporter | AID 652067, 2013 | HEK293 hcDAF-12 lit1-tk-luc reporter; 0% DMSO, 100% Δ7-dafachronic acid | activation, % at 6.8 µM | 370,000 compounds, 1.4% hits;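 active = activation above the mean of all tested compounds plus 3 SD, cut at about 5.5% in these data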;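 note: 100% = response to 3 µM Δ7-dafachronic acid high control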
DAX1 inh-1 – DAX1 (NR0B1) inhibitors on StAR promoter, primary screen, cell-based, luminescence, SF-1 (NR5A1), full-length DAX-1; HEK293T StAR-luciferase reporter, SF-1/DAX-1 repression relief; inhibition, % at 6.8 µM; 370,000 compounds, 1.1% hits;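 active = inhibition above the mean over all tested compounds plus 3 SD, cut at about 3.6% in these data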;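 note: 0% = DAX-1 cells with DMSO and 100% = cells lacking DAX-1 with DMSO; higher inhibition means more luminescence from relief of DAX-1 repression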
DAX1 inh-2 – DAX1 (NR0B1) inhibitors, primary screen, cell-based, HEK293, Gal4-DAX1, luciferase luminescence. Nuclear receptor subfamily 0 group B member 1 (Homo sapiens), P51843. HEK293 Gal4-DAX1 luciferase reporter. inhibition, % at 6.75 µM. 340,000 compounds, 0.99% hits;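 active = inhibition above the mean over all tested compounds plus 3 SD, cut at about 4.2% in these data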;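 note: 0% = DAX1-transfected cells with DMSO and 100% = empty-vector control cells with DMSO; inhibition shows as a rise in luminescence from relieved DAX1 repression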
Target sequence (P51843 207-470 limits assumed): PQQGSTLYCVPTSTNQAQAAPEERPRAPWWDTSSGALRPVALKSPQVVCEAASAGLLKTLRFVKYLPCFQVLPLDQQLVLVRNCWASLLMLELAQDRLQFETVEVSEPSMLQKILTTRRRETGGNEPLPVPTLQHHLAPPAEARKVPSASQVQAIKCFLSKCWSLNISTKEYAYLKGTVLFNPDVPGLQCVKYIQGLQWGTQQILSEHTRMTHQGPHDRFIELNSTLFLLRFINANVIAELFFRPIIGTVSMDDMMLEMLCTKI
hgDAF12 agonist – H. glycines DAF-12 receptor agonists, primary screen, cell-based, luminescence, HEK293, GAL4 fusion, UAS-luciferase; HEK293 GAL4-hgDAF12 UAS-luciferase reporter, agonist luminescence; normalized to butyrate control; activation, % at 6.8 µM; Nuclear hormone receptor DAF-12 (Heterodera glycines), GAL4 fusion; AID 687014, 2013; 370,000 compounds, 1.8% hits;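 active = activation above a cutoff set at the mean of all screened compounds plus 3 SD, cut at about 10% in these data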;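 note: 0% = DMSO wells and 100% = sodium butyrate wells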
DAX1 inh confirm – DAX1 (NR0B1) inhibitors relieving SF-1 repression, confirmation, cell-based, luminescence, HEK293T, full-length DAX-1, SF-1 activated StAR promoter; shares compounds with DAX1 inh-1; HEK293T StAR-promoter luciferase reporter, SF-1/DAX-1 repression; inhibition, % at 6.8 µM; 2,400 compounds, 87% hits; AID 652134, 2013;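 active = inhibition above the average of every tested compound plus 3 SD, cut at about 3.8% in these data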;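 note: 0% = DAX-1 cells with DMSO and 100% = no DAX-1 control cells with DMSO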
Target sequence (P51843 whole entry, looked up): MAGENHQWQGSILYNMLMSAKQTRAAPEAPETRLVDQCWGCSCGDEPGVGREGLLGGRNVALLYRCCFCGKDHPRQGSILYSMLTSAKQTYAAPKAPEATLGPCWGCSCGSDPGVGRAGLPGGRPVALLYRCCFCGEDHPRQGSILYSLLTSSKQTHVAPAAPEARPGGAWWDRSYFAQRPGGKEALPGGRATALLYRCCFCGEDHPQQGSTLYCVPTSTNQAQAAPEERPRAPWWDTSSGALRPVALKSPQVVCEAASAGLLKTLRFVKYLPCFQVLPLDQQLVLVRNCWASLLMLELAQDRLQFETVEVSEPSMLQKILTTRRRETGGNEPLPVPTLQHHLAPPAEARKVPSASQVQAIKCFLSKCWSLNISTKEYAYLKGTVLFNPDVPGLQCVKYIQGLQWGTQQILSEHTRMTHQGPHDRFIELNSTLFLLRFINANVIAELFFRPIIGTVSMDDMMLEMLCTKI
SF1 AF2mut Luc – StAR reporter signal changes without DAX1, counter-screen for DAX1 inhibitor project, cell-based, luminescence, AF-2 mutant SF-1, transactivation | shares compounds with DAX1 inh-1 | HEK293 StAR-luciferase, SF-1 AF2 mutant | inhibition, % at 6.8 µM | 2,400 compounds, 78% hits | AID 652136, 2013;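 active = inhibition above the mean of all tested compounds plus 3 SD, cut at about 3% in these data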;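 note: 0% = DAX-1 transfected cells with DMSO and 100% = cells without DAX-1 with DMSO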
* = called active by the depositor; . = not tested or not shown. Only some compounds are listed: those with a hit (about 4.8% of all), similar ones and a draw of the others.

SMILES | SMARCA2 activ | ssDAF12 agonist | hcDAF-12 act | DAX1 inh-1 | DAX1 inh-2 | hgDAF12 agonist | DAX1 inh confirm | SF1 AF2mut Luc
COc1ccccc1Cc1c(-c2ccc(Cl)cc2)nc2ccc(Br)cn12 | -1.3 | -0.1 | 1.1 | 5.5* | . | 4.0 | 6.3* | 4.3*
Cc1cccc(OCCCC(=O)NNC(=O)c2ccccn2)c1 | -0.7 | -1.0 | 1.2 | -1.9 | 0.8 | -0.8 | . | .
CCOC(=O)[C@]12CCCCC/C=C\1N(Cc1ccc(OC)cc1)C(=O)[C@H]2CC(=O)NCCCOC | 2.2 | -1.7 | -2.1 | 5.2* | . | -1.9 | 2.5 | -0.1
Cc1ccc(F)cc1NC(=O)COC(=O)c1ccc2ncsc2c1 | -1.1 | -0.1 | 0.6 | 4.7* | -0.4 | 3.3 | 3.6 | 0.5
CC(C)Oc1ccc(C(=O)Nc2nnc(SCC(=O)N3CCOCC3)s2)cc1 | 1.7 | 0.1 | 4.8 | 5.2* | -1.6 | 11.0* | 8.7* | 2.2
CCN(CC(=O)Nc1c(F)cccc1F)C(=O)CCNC(=O)c1ccc([N+](=O)[O-])cc1 | -2.1 | -0.6 | -2.3 | -0.2 | -0.4 | -3.4 | . | .
CC(C)(C)n1cnc2cc(NC(=O)c3cccs3)ccc21 | 5.8 | -1.2 | 2.7 | 5.6* | 1.7 | 10.2 | 8.6* | 5.9*
O=S(=O)(Cc1ccc(Cl)cc1)NCc1ccc2c(c1)OCO2 | 1.9 | -0.6 | 0.4 | -0.3 | -0.3 | -2.5 | . | .
Cc1ccc(C2=CC(=O)CC(C)(C)C2=O)cc1 | -0.2 | -1.5 | -2.3 | 0.9 | . | -1.9 | . | .
Cc1ccc(CSc2nnc(NC(=O)C3COc4ccccc4O3)s2)cc1 (centres undefined) | -0.9 | -0.2 | -0.7 | 1.3 | 0.1 | 1.0 | . | .
Cc1ccc(Cn2cc(CN3CC(N4CCN(C5CCN(C)CC5)CC4)CS3(=O)=O)nn2)cc1 (centres undefined) | -1.3 | -1.0 | 0.1 | 4.7* | . | -1.7 | 2.6 | 4.1*
CSc1ccccc1OCc1cc(C(=O)N2CCN(c3ncccn3)CC2)no1 | 0.3 | -0.7 | -1.0 | 1.7 | 0.4 | 0.0 | . | .
Clc1ccc(-c2nc3ccc(Br)cn3c2Cc2ccsc2)cc1 | -0.9 | 0.6 | 2.5 | 5.2* | . | 7.8 | 5.2* | 2.1
O=C(O)c1ccccc1NC(=O)c1cc2ccccc2oc1=O | 2.3 | -0.7 | 1.8 | 1.3 | 1.1 | 1.8 | . | .
O=C1CCCc2nc(N3CCN(C(=O)c4ccco4)CC3)ncc21 | 4.3 | 0.5 | 1.8 | 5.7* | 2.3 | 5.3 | 5.9* | 3.4*
O=C(NCCc1cccc(Cl)c1)c1ccc2c(c1)OCO2 | 3.3 | 0.7 | 5.6* | 11.2* | -1.1 | 10.2 | 13.4* | 6.8*
Cc1cc(=O)[nH]c2c(C)cc(S(=O)(=O)Nc3ccc(O)cc3)cc12 | -3.4 | -2.0 | -1.7 | 0.3 | 1.2 | -2.7 | . | .
CC(C)C[C@@H](CN1CCC[C@@H]1CN1C(=S)NC[C@@H]1Cc1ccccc1)N1C[C@H](Cc2ccc(O)cc2)N(CC2CCCCCC2)C1=S | -6.0 | -0.5 | -1.5 | 5.0* | . | 1.1 | -1.3 | 0.5
CCCN1CCN(CCCNC(=O)c2ccc3nc(N4CCC(C)CC4)sc3c2)CC1 | 2.1 | 0.2 | 5.2 | 6.0* | -1.8 | 10.1 | 9.2* | 4.8*
COC(=O)[C@H]1C[C@@]2(O)CN(S(=O)(=O)c3ccc(C)cc3)C[C@@]2(OC(=O)NCc2ccccc2F)C[C@H]1C(=O)OC | -5.4 | -0.4 | 0.8 | 1.1 | 2.0 | -1.6 | . | .
Cc1cc(C)nc(SCc2csc(-c3ccccc3)n2)n1 | 3.2 | 0.4 | 5.1 | 5.2* | 3.5 | 11.4* | 12.5* | 6.3*
COc1ccccc1Cc1c(-c2ccc(C)cc2)nc2ccc(Br)cn12 | 2.5 | 0.6 | 6.3* | 7.4* | . | 23.1* | 8.2* | 5.6*
COc1ccc(C(=O)NCCS(=O)(=O)NCCc2ccccc2)cc1 | 2.5 | -0.1 | 2.2 | 4.8* | -0.4 | 6.4 | 3.8* | 1.9
CCCNC(=O)C(=O)Nc1ccc2c(c1)N(S(=O)(=O)c1cccs1)CCC2 | 3.6 | -1.6 | -1.5 | -4.7 | -3.4 | 3.7 | . | .
C(=N\NC(=Nc1ccccc1)c1ccccn1)/c1ccccn1 | 0.9 | -0.5 | 1.4 | 0.5 | 0.7 | 2.9 | . | .
SMILES | SMARCA2 activ | ssDAF12 agonist | hcDAF-12 act | DAX1 inh-1 | DAX1 inh-2 | hgDAF12 agonist | DAX1 inh confirm | SF1 AF2mut Luc
Oc1ccc(C[C@H]2CNC(=S)N2CC2CCCN2C[C@H](Cc2ccccc2)N2C[C@H](Cc3ccc(O)cc3)N(CC3CCCCCC3)C2=S)cc1 (some centres undefined) | -3.8 | -1.3 | -0.4 | 4.9* | -1.0 | -1.2 | 1.6 | 0.9
Cc1ccc(C(=O)Nc2ccc(Cl)cc2C)c(Cl)c1 | 1.4 | -0.4 | 4.8 | 6.7* | 0.8 | 12.2* | 7.2* | 5.4*
COC(=O)c1ccc2nc(-c3ccccc3)c(Cc3ccccc3OC)n2c1 | -1.9 | 0.8 | 2.0 | 4.8* | . | 2.0 | 2.0 | 1.8
CCOC(=O)C1(Cc2cccc(OC)c2)CCCN(C(=O)CCN2CCCO2)C1 (centres undefined) | 5.7 | 0.2 | 2.6 | 4.8* | 1.3 | 10.9* | 7.0* | 5.8*
Cc1cc(NC(=O)c2cc(C)on2)no1 | -3.2 | -0.2 | 3.3 | -0.6 | -0.3 | 0.3 | . | .
N#CCCN(C(=O)COc1ccc(C#N)cc1)c1ccc(F)cc1 | -0.8 | -1.6 | 0.7 | 0.3 | 0.6 | 2.0 | . | .
Cc1ccc(S(=O)(=O)NC(CC(C)C)C(=O)Nc2ccncc2)cc1 (centres undefined) | -2.7 | -1.4 | -0.5 | 2.5 | -0.9 | 0.1 | . | .
Cc1ccc(C(=O)Nc2ccccc2C(=O)NC(Cc2c[nH]c3ccccc23)C(=O)O)cc1 (centres undefined) | 0.4 | -0.4 | 1.2 | 0.5 | -0.3 | 4.0 | . | .

Bioassay records deposited in PubChem by The Scripps Research Institute Molecular Screening Center.
